# Laboratory results taken from PubChem BioAssay (EPA / NIEHS).
# Where “and” joins values, the source holds several entries; their conditions need not be identical. Identical values can stand only once. Where a structure was tested more than once in an assay, its records may differ in their call. Calls of active or inactive are those of the source. Rule for the calls: active = hit-call score of the fitted dose curve at least 0.9, where 1 is the maximum; inactive = score below 0.9.
# Read-out: Interleukin-8 (IL8), CXCL8 (gene 3576)
# Assay: BSK_3C_IL8: BioMAP Diversity Plus: 3C Assay for Interleukin-8 (IL8) Biomarker Activity (AID 2283020)
# Conditions: primary human endothelial cells (HUVEC); actives raise or lower the signal
# Method in brief: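 Endothelial primary cells of human umbilical vein origin are dosed with chemical; after 24 h the IL-8 biomarker is measured by ELISA, and concentration–response is fitted in both directions versus DMSO.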
row,Compound,outcome
1,CC(C)(C)C(=O)CC(=O)C(F)(F)C(F)(F)C(F)(F)F,inactive
2,FC(F)(F)C(F)(F)C(F)(F)C(F)(F)C(F)(F)C(F)(F)CC1CO1 (stereo not drawn),inactive
3,O=C(O)C(F)(F)C(F)(F)C(F)(F)C(F)(F)C(F)(F)C(F)(F)C(F)(F)C(F)(F)C(F)(F)C(F)F,inactive
4,O=C(O)C(F)(OC(F)(F)C(F)(OC(F)(F)C(F)(OC(F)(F)C(F)(F)C(F)(F)F)C(F)(F)F)C(F)(F)F)C(F)(F)F (stereo not drawn),inactive
5,FC(F)(F)C(F)(F)C(F)(F)C(F)(F)C(F)(F)CCI,inactive

# Read-out: Monokine induced gamma interferon (MIG), CXCL9 (gene 4283)
# Assay: BSK_3C_MIG: BioMAP Diversity Plus: 3C Assay for Monokine induced gamma interferon (MIG) Biomarker Activity (AID 2283021);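 for AC50: MIG protein level measured by immunoassay in the treated endothelial cultures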
# Conditions: primary human endothelial cells (HUVEC); actives raise or lower the signal
# Method in brief: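 Endothelial primary cells (human umbilical vein) are dosed with test chemical in the 3C system. MIG levels are measured by ELISA at 24 h and fitted in both directions relative to DMSO.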
Compound,outcome,AC50
OCC(F)(F)C(F)(F)C(F)(F)C(F)F,inactive,–
Oc1ccc(Nc2ccccc2)cc1,inactive,–
O=C(O)C(F)(F)C(F)(F)OC(F)(F)F,inactive,–
CCCCCCOC(=O)c1ccccc1O,–,41.2 µM (active) and 40.8 µM (active)
O=S(=O)(O)C(F)(F)C(F)(F)C(F)(F)C(F)(F)C(F)(F)C(F)(F)C(F)(F)F,inactive,–
O=C(O)C(F)(F)C(F)(F)C(F)(F)C(F)(F)F,inactive,–
O=C(O)C(F)(F)C(F)(F)C(F)(F)F,inactive,–
C=CC(F)(F)C(F)(F)C(F)(F)C(F)(F)C(F)(F)C(F)(F)C(F)(F)C(F)(F)C=C,inactive,–
CC(=O)Nc1ccc(N=Nc2cc(C)ccc2O)cc1,inactive,–
N=C(N)C(F)(F)C(F)(F)C(F)(F)C(F)(F)C(F)(F)C(F)(F)C(F)(F)F,inactive,–
O=C(O)C(F)(F)C(F)(F)C(F)(F)C(F)(F)C(F)(F)C(F)(F)C(F)(F)C(F)(F)Cl,inactive,55.1 µM (active)
O=P(O)(O)OCCC(F)(F)C(F)(F)C(F)(F)C(F)(F)C(F)(F)C(F)(F)F,inactive,–
CCCCCCCOC(=O)c1ccccc1C(=O)OCCCCCCC,inactive,–
CCCCCCCCCCCCCCCC[N+](C)(C)Cc1ccccc1,–,4.12 µM (active)
FC(F)(F)C(F)(F)C(F)(F)CI,inactive,–
O=C(O)C(F)(F)C(F)(F)C(F)(F)C(F)(F)C(F)(F)C(F)(F)C(F)(F)C(F)(F)C(F)(F)C(F)(F)C(F)(F)C(F)(F)C(F)(F)F,inactive,–
O=C(O)C(F)(F)C(F)(F)C(F)(F)C(F)(F)C(F)(F)C(F)(F)C(F)(F)C(F)(F)C(F)(F)C(F)(F)C(F)(F)C(F)(F)F,inactive,–
CC(C)(C)C(=O)CC(=O)C(F)(F)C(F)(F)C(F)(F)F,inactive,–
FC(F)(F)C(F)(F)C(F)(F)C(F)(F)C(F)(F)C(F)(F)CC1CO1 (stereo not drawn),inactive,–
O=C(O)C(F)(F)C(F)(F)C(F)(F)C(F)(F)C(F)(F)C(F)(F)C(F)(F)C(F)(F)C(F)(F)C(F)F,inactive,–
O=C(O)C(F)(OC(F)(F)C(F)(OC(F)(F)C(F)(OC(F)(F)C(F)(F)C(F)(F)F)C(F)(F)F)C(F)(F)F)C(F)(F)F (stereo not drawn),inactive,–
FC(F)(F)C(F)(F)C(F)(F)C(F)(F)C(F)(F)CCI,inactive,–
